Test results published in ChEMBL document CHEMBL1157539, “Thousands of chemical starting points for antimalarial lead identification” (Nature, 2010).

Columns and labels:
Assay type in all cases: functional
[1] = tested on: Plasmodium falciparum; test: GSK_TCMDC: Inhibition of Plasmodium falciparum 3D7 in whole red blood cells, using parasite LDH activity as an index of growth. Test compounds present at 2uM
[2] = tested on: Plasmodium falciparum; test: GSK_TCMDC: Inhibition of Plasmodium falciparum Dd2 in whole red blood cells, using parasite LDH activity as an index of growth. Test compounds present at 2uM
[3] = tested on: HepG2; test: GSK_TCMDC: Percent inhibition of human HepG2 cell line. Test compounds present at 10uM.

## CC1CN(Cc2ccc(-c3ccc(-c4nc5cc(F)ccc5[nH]4)s3)cc2)CC(C)O1.O=C(O)C(F)(F)F (stereo not drawn)
[1]
  Inhibition: 88%
[2]
  Inhibition: 89%
[3]
  Inhibition: 35%

## O=C(/C=C/c1ccc(Cl)c(Cl)c1)NCCCCCN1CCCC(CNC(=O)Nc2ccc(Oc3ccccc3)cc2)C1 (stereo not drawn)
[1]
  Inhibition: 99%
[2]
  Inhibition: 6%
[3]
  Inhibition: 26%

## CSc1ccccc1NC(=S)NC1CCN(CCCCCNC(=O)/C=C/c2ccc(Cl)c(Cl)c2)CC1
[1]
  Inhibition: 98%
[2]
  Inhibition: 27%
[3]
  Inhibition: 19%

## CCCCN(C)CC#Cc1ccc2[nH]c(C)c(Cl)c(=O)c2c1
[1]
  Inhibition: 98%
[2]
  Inhibition: 97%
[3]
  Inhibition: 0%

## COc1ccc(-c2ccc(NC(=O)c3ccc(C#N)cc3)c(F)c2)cc1CN(C)CCN(C)C.O=C(O)C(F)(F)F
[1]
  Inhibition: 88%
[2]
  Inhibition: 0%
[3]
  Inhibition: 24%

## Cc1nc(-c2nc(NCCc3ccncc3)ncc2-c2ccsc2)sc1C
[1]
  Inhibition: 92%
[2]
  Inhibition: 87%
[3]
  Inhibition: 10%

## O=c1cc(NCCCN(Cc2ccccc2)Cc2ccccc2)[nH]c2ccccc12
[1]
  Inhibition: 100%
[2]
  Inhibition: 93%
[3]
  Inhibition: 7%

## O=C(/C=C/c1ccc(Cl)c(Cl)c1)NCCCCCN1CCC(NC(=O)Nc2cc(Cl)ccc2Cl)CC1
[1]
  Inhibition: 99%
[2]
  Inhibition: 31%
[3]
  Inhibition: 99%

## COc1ccc(C(=O)NCCCCN2CCC(c3ccc4c(c3OC)CCCC4)CC2)cc1-c1ccc(C(F)(F)F)cc1
[1]
  Inhibition: 100%
[2]
  Inhibition: 56%
[3]
  Inhibition: 67%

## O=C(Nc1cccc(-c2csc(-c3ccccc3)n2)c1)c1cccs1
[1]
  Inhibition: 89%
[2]
  Inhibition: 71%
[3]
  Inhibition: 0%

## CCCCCCc1ncc(-c2cc3cc(O)c(-c4ccccc4)cc3oc2=O)s1
[1]
  Inhibition: 90%
[2]
  Inhibition: 63%
[3]
  Inhibition: 4%
